“And” between values parts separate entries of the source, which are not always exact repeats. Identical values can stand only once. Among all 5,500 compounds or so, about 2,000 (36%) were called active. About 18% were inconclusive and are not listed. No stated cut-off is given here; in the data, active means normalized growth mostly below about 0.91 (no sharp cut-off); inconclusive means no clear call, values can overlap the other calls; inactive means mostly above about 0.92. The list shows a part of the results.
Assay: chemical genetic growth profiling, strain panel (AID 1159580);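 further: tested at 20 µM; growth read once vehicle control cultures reached saturation at 30 °C; 1 = growth at the plate median or of vehicle wells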
Details: S. cerevisiae deletion strains, growth OD

Measured: normalized growth

CC(=O)OCC1=C(C(=O)O)N2C(=O)[C@@H](NC(=O)CCCC(N)C(=O)O)C2SC1 (some centres not stated)
inactive: locus YAL013W, strain DEP1, stronger effect = lower value 1.02 | locus YAL021C, strain ccr4, stronger effect = lower value 1.01 | locus YAL026C, strain drs2, stronger effect = lower value 1.01 | locus YAL030W, strain snc1, stronger effect = lower value 0.998 | locus YBL061C, strain skt5, stronger effect = lower value 0.997 | locus YBR009C, strain hhf1, stronger effect = lower value 1.02 | locus YBR021W, strain FUR4, stronger effect = lower value 0.998 | locus YBR023C, strain chs3, stronger effect = lower value 0.987 | locus YBR171W, strain sec66, stronger effect = lower value 1 | locus YBR229C, strain ROT2, stronger effect = lower value 1 | locus YBR231C, strain swc5, stronger effect = lower value 0.992 | locus YBR279W, strain paf1, stronger effect = lower value 0.989 | locus YCL011C, strain gbp2, stronger effect = lower value 1 | locus YCL016C, strain dcc1, stronger effect = lower value 0.988 | locus YCL029C, strain bik1, stronger effect = lower value 1.02 | locus YCL061C, strain MRC1, stronger effect = lower value 0.997 | locus YCL069W, strain vba3, stronger effect = lower value 0.997 | locus YCR088W, strain abp1, stronger effect = lower value 0.998 | locus YDL005C, strain med2, stronger effect = lower value 0.992 | locus YDL035C, strain GPR1, stronger effect = lower value 1.03 | locus YDL040C, strain nat1, stronger effect = lower value 0.99 | locus YDL074C, strain BRE1, stronger effect = lower value 1 | locus YDL101C, strain DUN1, stronger effect = lower value 1.01 | locus YDL134C, strain PPH21, stronger effect = lower value 1.01 | locus YDL185W, strain tfp1, stronger effect = lower value 1 | locus YDL192W, strain arf1, stronger effect = lower value 1.01 | locus YDR001C, strain nth1, stronger effect = lower value 0.99 | locus YDR069C, strain doa4, stronger effect = lower value 1.01 | locus YDR101C, strain arx1, stronger effect = lower value 1 | locus YDR137W, strain rgp1, stronger effect = lower value 0.985 | locus YDR150W, strain NUM1, stronger effect = lower value 1.02 | locus YDR159W, strain sac3, stronger effect = lower value 1.01 | locus YDR162C, strain NBP2, stronger effect = lower value 1.02 | locus YDR195W, strain ref2 0.963 | locus YDR297W, strain sur2, stronger effect = lower value 0.999 | locus YDR318W, strain mcm21, stronger effect = lower value 1.05 | locus YDR334W, strain swr1, stronger effect = lower value 0.996 | locus YDR335W, strain msn5, stronger effect = lower value 0.992 | locus YDR388W, stronger effect = lower value 0.986 | locus YDR392W, strain spt3, stronger effect = lower value 0.942 | locus YDR502C, strain sam2, stronger effect = lower value 1.04 | locus YEL003W, strain gim4, stronger effect = lower value 0.994 | locus YEL037C, strain rad23, stronger effect = lower value 0.99 | locus YEL061C, strain CIN8 (second series), stronger effect = lower value 0.991 | locus YEL061C, strain CIN8, stronger effect = lower value 1.01 | locus YER015W, strain faa2, stronger effect = lower value 0.993 | locus YER016W, strain bim1, stronger effect = lower value 0.999 | locus YER110C, stronger effect = lower value 0.994 | locus YER111C, strain swi4, stronger effect = lower value 0.995 | locus YER155C, strain BEM2 (second series), stronger effect = lower value 1 | locus YER155C, strain BEM2, stronger effect = lower value 1 | locus YER167W, strain BCK2, stronger effect = lower value 1.03 | locus YFR010W, strain ubp6, stronger effect = lower value 1.01 | locus YGL078C, strain dbp3, stronger effect = lower value 1.01 | locus YGL086W, strain mad1, stronger effect = lower value 1.04 | locus YGL167C, strain pmr1, stronger effect = lower value 0.992 | locus YGL173C, strain kem1, stronger effect = lower value 1.01 | locus YGL227W, strain vid30, stronger effect = lower value 0.994 | locus YGL240W, strain doc1, stronger effect = lower value 0.998 | locus YGL248W, strain PDE1, stronger effect = lower value 1 | locus YGL253W, strain hxk2, stronger effect = lower value 0.982 | locus YGR078C, strain PAC10, stronger effect = lower value 1.01 | locus YGR135W, strain pre9, stronger effect = lower value 1.06 | locus YGR229C, strain SMI1, stronger effect = lower value 1.01 | locus YGR252W, strain gcn5, stronger effect = lower value 1.04 | locus YHR013C, strain ard1, stronger effect = lower value 1.09 | locus YHR027C, strain rpn1, stronger effect = lower value 0.99 | locus YHR030C, strain SLT2, stronger effect = lower value 1.01 and 0.982 | locus YHR079C, strain IRE1 (second series), stronger effect = lower value 0.999 | locus YHR079C, strain IRE1, stronger effect = lower value 0.988 | locus YHR094C, strain hxt1, stronger effect = lower value 0.991 | locus YHR129C, strain ARP1, stronger effect = lower value 1 | locus YHR142W, strain chs7, stronger effect = lower value 0.994 | locus YHR200W, strain rpn10, stronger effect = lower value 1.02 | locus YIL066C, strain RNR3, stronger effect = lower value 1.04 | locus YIL073C, strain SPO22, stronger effect = lower value 1.25 | locus YIL125W, strain kgd1, stronger effect = lower value 1 | locus YIR030C, strain dcg1, stronger effect = lower value 1 | locus YJL092W, strain hpr5, stronger effect = lower value 0.993 | locus YJL095W, strain BCK1 (second series), stronger effect = lower value 0.99 | locus YJL095W, strain BCK1, stronger effect = lower value 1.01 | locus YJL115W, strain asf1, stronger effect = lower value 0.985 | locus YJL129C, strain trk1, stronger effect = lower value 1 | locus YJL134W, strain LCB3, stronger effect = lower value 1 | locus YJL154C, strain vps35, stronger effect = lower value 0.986 | locus YJL164C, strain tpk1, stronger effect = lower value 1.01 | locus YJL166W, strain qcr8, stronger effect = lower value 0.989 | locus YJL168C, strain set2, stronger effect = lower value 0.996 | locus YJL187C, strain SWE1 (second series), stronger effect = lower value 1.03 | locus YJL187C, strain SWE1, stronger effect = lower value 0.994 | locus YJR043C, strain POL32, stronger effect = lower value 1.01 | locus YJR066W, strain TOR1, stronger effect = lower value 0.942

Reference: PubChem BioAssay AID1159580 (chemical genetic matrix, 2015)
